Measurements taken from PubChem BioAssay (EPA / NIEHS).
“And” between values parts separate entries of the source, which are not always exact repeats. Identical values can stand only once. The source holds several records for some structures; these can differ, active in one and inactive in another. The source made the active and inactive calls. Rule for the calls: active = hit-call score of the fitted dose curve at least 0.9, where 1 is the maximum; inactive = score below 0.9.

Experiment: APR_HepG2_CellLoss_72hr: Apredica 72-hour HepG2 Assay for Cell Loss (AID 2282915)
Conditions: high-content imaging
Experimental: APR_HepG2_72hr is a cell-based, multiplexed-readout assay that uses HepG2, a human liver cell line, with measurements taken at 72 hours after chemical dosing in a 384-well plate.APR_HepG2_CellLoss_72hr is one of 10 assay component(s) measured or calculated from the APR_HepG2_72hr assay. It is designed to make measurements of cell number, a form of viability reporter, as detected with fluorescence intensity signals by HCS Fluorescent Imaging technology.Data from the assay component APR_HepG2_CellLoss_72hr was analyzed into 1 assay endpoint. This assay endpoint, APR_HepG2_CellLoss_72hr, was analyzed with bidirectional fitting relative to DMSO as the negative control and baseline of activity. Using a type of viability reporter, measures of all nuclear dna for gain or loss-of-signal activity can be used to understand the viability at the cellular-level. Furthermore, this assay endpoint can be referred to as a secondary readout, because this assay has produced multiple assay endpoints where this one serves a viability function. To generalize the intended target to other relatable targets, this assay endpoint is annotated to the cell cycle intended target family, where the subfamily is proliferation.
Cells were treated with dimethyl sulfoxide (DMSO) as a solvent control at a final concentration of 0.5% v/v or with compounds in DMSO with a resulting final DMSO concentration of 0.5% v/v. Compound treatment was done at concentrations of 0.39, 0.78, 1.56, 3.12, 6.24, 12.5, 25, 50, 100, and 200 uM in duplicate on each plate. Cells were treated with compounds for 1, 24, or 72 hr. Carbonyl […] m-chloro-phenylhydrazone (CCCP) and taxol were used as positive controls for mitochondrial function and cytoskeletal stability, respectively; DMSO served as the negative control for this experiment. Cells were fixed by the direct addition of 50 uL formaldehyde in Hank's Balanced Salt Solution (HBSS) to a final concentration of 3.7%. After incubation in the fixation medium for 30 min at room temperature (293-298 K), cells were rinsed twice with HBSS and treated with cell permeabilization buffer (16 uL of 0.5% Triton X-100) for 10 min at room temperature (293-298 K) before labeling. For mitochondrial membrane potential and mitochondrial measurements, pre-fixed cells were incubated with 50 uL of MitoTracker Red CMXRos (Invitrogen) at a concentration of 250 nM for 30 min before fixation. In the remaining cases, post-fixed cells were labeled by incubation with a multiplexed mixture of primary antibodies in HBSS for 60 min at room temperature (293-298 K) to detect immunoreactivity of c-Jun (1:500), phospho-histone H3 (1:100), phospho-histone H2A.x (1:200), p53 (1:400), alpha-tubulin (1:200) and Hoechst 33342 (2 ug/mL). Cells were labeled for multiplexed imaging on two separate plates: a) Hoechst 33342, MitoTracker Red, phospho-histone H3, and alpha-tubulin, and b) Hoechst 33342, phospho-histone H2A.x, and c-Jun. A final rinse with HBSS (50 uL) was performed before analysis. The primary and secondary antibodies for the proteins were phospho-histone H3 (rabbit anti-phospho-histone H3 and FITC-donkey anti-rabbit IgG), phospho-histone H2A.x (mouse anti-phospho-histone H2A.x and FITC-donkey anti-mouse IgG), c-Jun (rabbit anti-phospho-c-Jun and Cy3-donkey anti-rabbit IgG), p53 (sheep anti-p53 and Cy5-donkey anti-sheep IgG), alpha-tubulin (mouse anti-alpha-tubulin and Cy5-donkey anti-mouse IgG). These antibodies are available as the CellCiphr HepG2 assay kit (Millipore).Digital images of each well were captured using a Cellomics ArrayScan VTI (Thermo Scientific Cellomics) (0.8 NA objective, 0.63x optical coupler, and XF-93 filter set) at 20x magnification. The images were acquired using the autofocus feature of the ArrayScan instrument, which entails the following steps. First, the camera focuses on channel 1 (Hoechst 33342), where nuclei are identified. Second, a Z offset of 1 um is used for capturing mitochondria (MitoTracker Red). […]
With `N#Cc1nn(-c2c(Cl)cc(C(F)(F)F)cc2Cl)c(N)c1S(=O)C(F)(F)F` (stereo not given) the AC50 was 63.1 µM (active). In the case of `CC(C)C1(C)N=C(c2nc3ccccc3cc2C(=O)O)NC1=O` (stereo not given), the outcome is reported as “inactive”. With `CS/C(C)=N/OC(=O)N(C)SN(C)C(=O)O/N=C(\C)SC` the outcome was “inactive”. For `CON(C)C(=O)Nc1ccc(Cl)c(Cl)c1`, the outcome was “inactive”. With `N#CC(CCc1ccc(Cl)cc1)(Cn1cncn1)c1ccccc1` (stereo not given) the outcome was “inactive”. For `N#Cc1cc(Br)c(O)c(Br)c1`, the AC50 was 101 µM (active). In the case of `COc1nc(C)nc(NC(=O)NS(=O)(=O)c2ccccc2CCC(F)(F)F)n1`, the outcome is reported as “inactive”. With `CCCN(CCC)c1c([N+](=O)[O-])cc(S(N)(=O)=O)cc1[N+](=O)[O-]` the AC50 was 38.6 µM (active) and 39.2 µM (active) and 46.7 µM (active) and the outcome was “inactive”. With `COC(=O)C=C(C)OP(=O)(OC)OC` the outcome was “inactive”. With `CCCCNC(=O)OCC#CI` the AC50 was 1.45 µM (active) and 7.9 µM (active). With `CCNc1nc(Cl)nc(NCC)n1` the outcome was “inactive”. With `CCOP(=S)(OCC)SCn1c(=O)oc2cc(Cl)ccc21` the AC50 was 61.4 µM (active). With `Cc1ccc(-c2c(Cl)nc(C#N)n2S(=O)(=O)N(C)C)cc1` the AC50 was 65.4 µM (active). In the case of `COc1ccc(C(c2ccc(OC)cc2)C(Cl)(Cl)Cl)cc1`, the AC50 is reported as 72.7 µM (active). For `CCCCC(CC)COC(=O)c1ccccc1C(=O)OCC(CC)CCCC` (stereo not given), the outcome was “inactive”. In the case of `CN(C)C(=S)SSC(=S)N(C)C`, the AC50 is reported as 0.153 µM (active). With `COC(=O)C(C)Oc1ccc(Oc2ccc(Cl)cc2Cl)cc1` (stereo not given) the outcome was “inactive”. In the case of `COC(=O)N(OC)c1ccccc1COc1ccn(-c2ccc(Cl)cc2)n1`, the AC50 is reported as 1.44 µM (active). With `CCON=C(CC)C1=C(O)CC(c2c(C)cc(C)cc2C)CC1=O` (stereo not given) the outcome was “inactive”. With `O=C(Nc1ccccc1)Nc1ccnc(Cl)c1` the AC50 was 53.8 µM (active). For `O=C(O)COc1nc(Cl)c(Cl)cc1Cl`, the outcome was “inactive”. In the case of `COc1nc(NC(C)C)nc(NC(C)C)n1`, the outcome is reported as “inactive”. In the case of `COc1nc(C)nc(NC(=O)NS(=O)(=O)c2ccccc2Cl)n1`, the outcome is reported as “inactive”. With `Fc1ccc(Oc2ccnc3cc(Cl)cc(Cl)c23)cc1` the AC50 was 76.2 µM (active). With `COc1cnc(OC)n2nc(NS(=O)(=O)c3c(OCC(F)F)cccc3C(F)(F)F)nc12` the outcome was “inactive”. With `COP(N)(=O)SC` (stereo not given) the outcome was “inactive”. With `OC(c1ccc(Cl)cc1)(c1cncnc1)c1ccccc1Cl` (stereo not given) the AC50 was 10.4 µM (active). In the case of `CCOC(=O)C(Cl)Cc1cc(-n2nc(C)n(C(F)F)c2=O)c(F)cc1Cl` (stereo not given), the outcome is reported as “inactive”. For `Cc1cc(Cl)ccc1OCC(=O)O`, the outcome was “inactive”. In the case of `CCOc1cc(Oc2ccc(C(F)(F)F)cc2Cl)ccc1[N+](=O)[O-]`, the AC50 is reported as 31.5 µM (active). In the case of `CNC(=O)ON=CC(C)(C)SC`, the outcome is reported as “inactive”. With `CCOC(=O)CC(SP(=S)(OC)OC)C(=O)OCC` (stereo not given) the AC50 was 109 µM (active). With `CC1COC(Cn2cncn2)(c2ccc(Oc3ccc(Cl)cc3)cc2Cl)O1` (stereo not given) the AC50 was 10.6 µM (active). In the case of `CC(C)(C)c1ccc(CSc2cnn(C(C)(C)C)c(=O)c2Cl)cc1`, the AC50 is reported as 8.33 µM (active). In the case of `C=CC1(C)OC(=O)N(c2cc(Cl)cc(Cl)c2)C1=O` (stereo not given), the outcome is reported as “inactive”. For `C#CCOS(=O)OC1CCCCC1Oc1ccc(C(C)(C)C)cc1` (stereo not given), the AC50 was 3.12 µM (active). In the case of `CC1=C(C(=O)Nc2ccccc2)SCCO1`, the outcome is reported as “inactive”. For `O=C(O)c1nc(Cl)ccc1Cl`, the outcome was “inactive”. For `C=CCC1=C(C)[C@@H](OC(=O)[C@@H]2[C@@H](C=C(C)C)C2(C)C)CC1=O`, the AC50 was 102 µM (active).
